# In PubChem BioAssay (Tox21):
# Inconclusive results are not listed. The source made the active and inactive calls. Calls follow the shape of the dose curve; as a rule, active = well fitted curve in the direction sought with a large enough effect in the signal ratio in the repeat runs (not every such curve was filed as active); inconclusive = weak or mixed curves, or a change in a side signal; inactive = no such curve, though single readings can be large or run the other way; the % refers to the signal ratio.
# Experiment: qHTS assay to identify small molecule agonists of the NFkB signaling pathway (AID 1159509)
# Conditions: NFkB-bla ME-180 cells, beta-lactamase FRET ratio, 5 h; series mostly up to 61 µM
# From the text: National Center for Advancing Translational Sciences [NCATS]
# NIH Chemical Genomics Center [NCGC]
# U.S. Environmental Protection Agency [EPA]
# National Institutes of Environmental Health Sciences [NIEHS]
# National Toxicology Program [NTP]
# U.S. Food and Drug Administration [FDA]
# Transcription factors and their stimulated target gene expression play pivotal roles across many cellular processes including responses to environmental stimuli. Proper regulation of associated pathways is critical to maintain cell health and function. Constitutive activation of transcription factor pathways has been implicated in tumors as it may block cellular functions such as apoptosis and lead to invasion and metastasis. One important transcription factor that stimulates gene expression in response to cytokines, UV radiation, and other stimuli is nuclear factor-kappa B (NFkB). To measure activation of the NFkB pathway, the CellSensor NFkB-bla ME-180 cell line (Life Technologies, Carlsbad, CA) that stably expresses beta-lactamase reporter gene under the regulation of a NF-kB response element was used. This assay allows measurement of the NFkB pathway activity induced by compounds in a ME-180 cell line. This system quantitates NF-kB activity using a FRET-based assay system where beta-lactamase expression disrupts FRET, allowing for fluorescent measurement of activity. This cell line has been used to screen the Tox21 10K compound library and to identify compounds that induce the NFkB pathway activity.
# Tox21 Assay Protocol Summary:
# NFkB-bla ME-180 cells were dispensed at 2,000 cells/6 uL of assay medium per well into black wall/clear-bottom 1536-well plates using a Multidrop Combi (ThermoFisher Scientific, Waltham, MA) dispenser. After the assay plates were incubated at 37 C and 5% CO2 for an overnight, 23 nL of compounds dissolved in DMSO, positive controls or DMSO only was transferred to the assay plate by a Pintool station (Kalypsys, San Diego, CA). The assay plates were incubated at 37 C and 5% CO2 for 5 hr. One uL of LiveBLAzer B/G FRET substrate (Life Technologies) was added using a Flying Reagent Dispenser (Aurora Discovery, San Diego, CA) and the plates were incubated at room temperature for 1.5 hr. Fluorescence intensity (405 nm excitation, 460 nm and 530 nm emissions) was measured using an Envision plate reader (PerkinElmer, Shelton, CT).
# % is scaled to controls: 0 for no effect and ±100 for the full control effect.
Structure (SMILES),outcome,activation
OCCCCCCCl,inactive,–
Nc1cc(S(=O)(=O)O)ccc1S(=O)(=O)O,inactive,–
Cc1nc(C)nc(N2C[C@@H](C)N(c3ccnc([C@@H](C)O)n3)[C@@H](C)C2)n1,inactive,–
CC(C)CCC(=O)CCC(C)C,inactive,–
CC1=NN(c2ccc(S(=O)(=O)O)cc2)C(=O)C1N=Nc1ccccc1 (stereo not given),inactive,–
CCCCC[Si](OCC)(OCC)OCC,inactive,–
CNC(=O)C(c1ccccc1)c1ccccc1,inactive,–
CCCCCC(=O)OCC,inactive,–
CC(C)(c1ccc(Oc2ccc3c(c2)C(=O)OC3=O)cc1)c1ccc(Oc2ccc3c(c2)C(=O)OC3=O)cc1,inactive,–
CN[C@@H]1[C@@H](O)[C@@H](O[C@@H]2[C@H](O)[C@H](O[C@H]3OC(CN)=CC[C@H]3N)[C@@H](N)C[C@H]2N)OCC1(C)O (stereo not given in full),inactive,–
O=CO,–,-0.32% [at 6.95 µM] (inactive)
O=C(O)c1ccccc1C(=O)OCc1ccccc1,inactive,–
CCS(=O)(=O)CCn1c([N+](=O)[O-])cnc1C,inactive,–
C=COCCOCCOC=C,inactive,–
CC(=O)Nc1ncc([N+](=O)[O-])s1,inactive,–
CCCCC(=O)N(C)C,inactive,–
C=C[Si](C)(C)O[Si](C)(C)C=C,inactive,–
O=S(=O)(O)CCO,inactive,–
CC1=CC[C@H](CC=O)C1(C)C,inactive,–
Cc1ncc([N+](=O)[O-])n1CC(O)CCl (stereo not given),inactive,–

Structure (SMILES),outcome,activation
CC(=O)OC[C@H]1O[C@@H](OC(C)=O)[C@H](OC(C)=O)[C@@H]1OC(C)=O,inactive,–
C[C@H]1O[C@H](O[C@H]2[C@H](O)[C@@H](O)[C@@H](O[C@H]3[C@H](O)[C@@H](O)[C@H](O)O[C@@H]3CO)O[C@@H]2CO)[C@H](O)[C@@H](O)[C@@H]1N[C@H]1C=C(CO)[C@@H](O)[C@H](O)[C@H]1O,inactive,–
NC(Cc1c[nH]c2ccccc12)C(=O)O (stereo not given),inactive,–
NS(=O)(=O)c1cc2c(cc1Cl)NC(CC1CCCC1)NS2(=O)=O (stereo not given),inactive,–
C[C@H](CCC(=O)O)[C@H]1CC[C@H]2[C@@H]3[C@H](O)C[C@@H]4C[C@H](O)CC[C@]4(C)[C@H]3C[C@H](O)[C@]12C,inactive,–
CC(C)(C)c1ccc(C=O)cc1,inactive,–
O=C(COCCOCCOCC(=O)Nc1c(I)cc(I)c(C(=O)O)c1I)Nc1c(I)cc(I)c(C(=O)O)c1I,inactive,–
O=S1(=O)CCCC1,inactive,–
COc1cc(C=O)ccc1OC(=O)C(C)C,inactive,–
C=CCOc1c(Br)cc(Br)cc1Br,inactive,–
CCCOC(=O)CCCCC(=O)OCCC,inactive,–
FC(F)(F)c1ccc(Cl)cc1Cl,inactive,–
Nc1nc(=O)n([C@@H]2O[C@H](CO)[C@@H](O)[C@@H]2F)cc1I,inactive,–
C/C=C(\C)C(=O)OCC/C=C\CC,inactive,–
Cc1nc2ccccc2c(=O)o1,inactive,–
COc1ccc(N=Nc2cc(C)c(N=Nc3ccc(S(=O)(=O)O)cc3)cc2OC)cc1,inactive,–
Cc1nc([N+](=O)[O-])cn1-c1ccc([N+](=O)[O-])cc1,inactive,–
Cc1ccc2c(c1)c1c3n2CCNC3CCC1 (stereo not given),inactive,–
OC(CCN1CCCCC1)(c1ccccc1)c1ccccc1,inactive,–
CCCCCCCCOC(C)=O,inactive,–
